tim23-1 inh = inhibits growth of tim23-1 mutant yeast. AID 463212. S. cerevisiae tim23-1 growth, BacTiter-Glo luminescence, 24 h. hit rate 1.3% among 330,000. inhibition, % at 20 µM;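 active = growth inhibition of the mutant yeast at or above 50%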;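 note: temperature-sensitive mutant grown at 25 °C; plate controls were DMSO-treated mutant yeast for no effect and medium wells lacking yeast for full effect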
NLRP3 yeast inh = blocks the NALP3 inflammasome reconstituted in yeast | Yeast reconstituted NLRP3/ASC/caspase-1, beta-gal luminescence, 24 h | inhibition, % at 10 µM | hit rate 0.39% among 330,000 | AID 2825;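 active = inhibition of 50% or more; inactive = inhibition below 50%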;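 note: plate controls were induced DMSO wells for no effect and uninduced yeast grown without galactose for full effect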
TIM10 inh = TIM10 yeast growth inhibition | S. cerevisiae TIM10 strain growth, BacTiter-Glo luminescence, 24 h | inhibition, % at 10 µM | hit rate 1.4% among 330,000 | AID 463195;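 active = inhibition of 40% or more at the single tested concentration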;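 note: wild-type TIM10 isogenic control strain grown at permissive 25 °C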
tim10-1 inh = tim10-1 yeast growth inhibition. inhibition, % at 20 µM. hit rate 2.2% among 330,000. S. cerevisiae tim10-1 ts strain growth, BacTiter-Glo, 24 h;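 active = inhibition of at least 40%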;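 note: mutant grown at 25 °C; 0% = DMSO wells with yeast and 100% = wells holding no yeast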
PfHsp90 yeast 2 = reduces growth (ATP signal) of yeast expressing P. falciparum Hsp90; S. cerevisiae expressing PfHsp90, BacTiter-Glo ATP, 48 h; yeast lacking PDR1 and PDR3 efflux regulators; inhibition, % at 9.4 µM; hit rate 0.32% among 310,000;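 active = every replicate shows inhibition above about 80%, whatever the replicate mean, limit read from the data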;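 note: 0% = DMSO neutral controls and 100% = 20 µM radicicol positive controls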
tim23-1 conf = tim23-1 yeast growth inhibition, confirmed. shares compounds with tim23-1 inh. S. cerevisiae tim23-1 growth, BacTiter-Glo luminescence, 24 h. inhibition, % at 20 µM. hit rate 83% among 4,400;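 active = inhibition above about 39% in either of two replicate wells at 20 µM, limit read from the data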;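 note: temperature-sensitive tim23-1 mutant grown at 25 °C; 0% = DMSO wells with yeast and 100% = medium wells without yeast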
* = called active by the depositor; . = not tested or not shown. The list is not random: actives were taken first. Their share in the collection is about 3.7%.

SMILES | tim23-1 inh | NLRP3 yeast inh | TIM10 inh | tim10-1 inh | PfHsp90 yeast 2 | tim23-1 conf
CS(=O)(=O)N1CCN(c2ccc(NC(=S)NC(=O)c3cccs3)cc2)CC1 | 1 | 10 | 5 | -9 | 1 | .
O=C(CN1C(=O)NC2(CCCC2)C1=O)NNC(=O)c1ccc(Cl)cc1 | 11 | 14 | 2 | 2 | -6 | .
COc1ccc(F)cc1S(=O)(=O)n1nc(C)cc1C | 95* | -18 | 4 | 6 | -8 | 9
Cn1nc(-c2ccccc2F)c2cc(C(=O)Nc3ccc4c(c3)OCCO4)sc21 | 54* | 16 | 27 | 38 | -3 | 55*
O=C(Nc1ccn(Cc2ccc(Cl)cc2)n1)c1ccc2c(c1)OCO2 | 59* | 31 | 35 | 8 | -12 | 63*
COc1cc2cncc(Cc3ccc(Cl)cc3)c2cc1OC | 57* | 16 | -3 | 15 | -5 | 49*
COc1ccc2c(c1)NC(c1ccc(N(C)C)cc1)c1cccn1-2 (stereo not drawn) | 56* | 16 | 36 | 39 | -1 | 61*
CN1c2ccsc2/C(=N/Nc2ccccc2)CS1(=O)=O | 53* | 27 | 33 | 37 | -2 | -40
COc1ccc(NC(=O)N(C)C[C@H]2Oc3ccc(NC(=O)Nc4c(C)noc4C)cc3C(=O)N([C@H](C)CO)C[C@@H]2C)cc1 | 9 | 9 | -7 | 2 | -27 | .
Cc1ccc(N2C(=O)C3Sc4[nH]c(=O)sc4C(c4ccccc4)C3C2=O)cc1 (stereo not drawn) | 25 | 16 | 25 | 37 | 8 | .
Cc1ccc(Sc2ccc(CO)cc2[N+](=O)[O-])cc1 | 53* | 20 | 30 | 32 | -4 | 52*
C/C=C/c1ccc(OCC(=O)O)c(OC)c1 | -2 | -16 | 11 | 14 | -11 | .
CCOC(=O)c1cn(-c2ccccc2)nc1-c1ccncc1 | 51* | -1 | 35 | 38 | -57 | 46*
Cn1c(=S)n(/N=C/c2ccc3c(c2)OCO3)c2ccccc21 | 0 | 12 | -7 | 7 | . | .
CCN1C(=O)c2cccc3c(S(=O)(=O)N(C(=O)c4ccncc4)c4ccc(OC)cc4)ccc1c23 | 52* | 3 | 9 | 24 | -64 | 30
Fc1cccc(CNc2ncnc3cc(Cl)ccc23)c1F | 60* | 40 | 13 | 18 | -5 | 12
CCCc1cc(C(=O)NNC(=S)NCC)c2ccccc2n1 | 5 | 23 | 5 | 26 | 6 | .
CC1=NN(C(=O)CCc2ccc3c(c2)OCO3)C(O)(C(F)(F)F)C1 (stereo not drawn) | 14 | 7 | 7 | 18 | 20 | .
CCC(=O)Nc1cccc(C2=NN(c3ccccc3)C(c3ccc(OC)cc3)C2)c1 (stereo not drawn) | 51* | -5 | 13 | 8 | -42 | 30
c1ccc2[nH]c(-c3ccc4c(c3)OCO4)nc2c1 | 77* | 41 | 13 | 26 | . | 59*
COc1ccc(-c2cccc(NC(=O)c3ccco3)c2)nn1 | 16 | 20 | 2 | -6 | -19 | .
Cc1ccc2nc(-c3cccs3)oc(=O)c2c1 | 37 | -8 | 19 | 33 | . | .
CC(Cc1ccccc1)NC(=O)c1cc2ccccc2o1 (stereo not drawn) | 51* | 39 | 23 | -24 | -9 | 53*
CCOc1ccc(NC(=S)N2CCCC2)cc1 | -3 | 14 | 1 | -4 | -1 | .
O=C(COC(=O)c1cncc(Br)c1)NC1CCCCC1 | 1 | 25 | -22 | -1 | -30 | .
SMILES | tim23-1 inh | NLRP3 yeast inh | TIM10 inh | tim10-1 inh | PfHsp90 yeast 2 | tim23-1 conf
Nc1nc(-c2ccccc2)nc(-c2ccccc2O)n1 | 19 | -16 | 9 | 31 | -5 | .
COc1ccccc1C(=O)Nc1cccc(S(=O)(=O)N2CCCC2)c1 | 98* | -12 | 2 | 6 | -26 | 29
Cc1nn(-c2ccccc2)c2c1C(c1cccs1)C(C#N)=C(N)O2 (stereo not drawn) | 61* | 9 | 32 | 24 | -1 | 60*
N=C1/C(=C\c2coc3ccccc3c2=O)C(=O)N=C2SC=CN12 | 65* | -9 | 8 | 22 | 8 | 71*
Oc1ccc(C2C[C@H]3CC[C@@H]2C3)cc1O (stereo partly drawn) | 52* | 2 | 26 | 17 | -60 | 25
C=CCn1c(SCc2nc(N)nc(N3CCCCC3)n2)nnc1-c1ccco1 | 7 | 18 | 5 | 23 | 6 | .
CCCn1nc(NC(=O)C2CCCO2)c2cc3cccc(C)c3nc21 (stereo not drawn) | 52* | 16 | 35 | 32 | 2 | 43*
CC(C)(C)c1ccc(OCCC(=O)NC2=NCCS2)cc1 | 20 | 17 | 23 | 26 | 18 | .
CCN(CC)c1ccc(C(=O)NNC(=O)CCNC(=O)c2ccccc2)cc1 | 2 | 14 | 5 | 14 | -6 | .
O=C(Nc1ccccc1)OC1CCC2CC1CCC2OC(=O)Nc1ccccc1 (stereo not drawn) | 53* | -9 | 15 | 2 | -1 | 38
CNS(=O)(=O)c1cccc(C(=O)OCCCOC(=O)c2cccc(S(=O)(=O)NC)c2)c1 | 6 | 13 | 5 | 7 | -24 | .
CC(Nc1cc(=O)n(C)c(=O)n1C)c1ccccc1 (stereo not drawn) | 52* | -7 | 9 | 3 | -8 | 2
COc1ccc2oc(C(=O)CCC(=O)O)c(N)c2c1 | 7 | -5 | -4 | -8 | 11 | .
